Shown are actives, neighbours in structure and some others; about 2.4% of the full set was active somewhere.
Bim-Mcl-1 – disrupts Bim peptide binding to human Mcl-1. Q07820. Bead-based flow cytometry, Bim peptide-Mcl-1 binding. hit rate 0.1% among 190,000. inhibition, % at 10 µM; in the data active = inhibition above about 40%;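 note: 0% = no compound tracer wells and 100% = peptide blocker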
Target sequence (Q07820 whole entry, looked up): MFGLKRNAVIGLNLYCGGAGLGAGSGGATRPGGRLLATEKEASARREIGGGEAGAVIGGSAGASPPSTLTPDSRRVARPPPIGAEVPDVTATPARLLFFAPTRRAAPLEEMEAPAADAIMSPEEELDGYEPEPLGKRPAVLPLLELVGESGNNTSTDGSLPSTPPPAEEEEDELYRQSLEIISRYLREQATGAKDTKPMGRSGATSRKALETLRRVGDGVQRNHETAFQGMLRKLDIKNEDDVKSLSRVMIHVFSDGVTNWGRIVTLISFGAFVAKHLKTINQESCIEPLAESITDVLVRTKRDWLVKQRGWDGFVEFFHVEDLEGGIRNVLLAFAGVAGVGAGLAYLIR
MCL1-BIM inh – inhibitors of human MCL1 binding to BIM-BH3 peptide | GST-MCL1 / FITC-Bim-BH3 fluorescence polarization | inhibition, % at 10.9 µM | hit rate 0.68% among 320,000;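 active = inhibition above the mean inhibition of all tested compounds plus 3 SD, set per campaign, cut at about 40% in these data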;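 note: 0% = DMSO wells and 100% = unlabeled Bim-BH3 peptide control; higher means more loss of mP so more displacement of Bim peptide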
Mcl1-Bid inh – disrupts binding of human Mcl-1 to Bid peptide | TR-FRET Mcl-1/Bid-Dy647 peptide binding, 1536-well | inhibition, % at 21.7 µM | hit rate 0.97% among 220,000;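 active = compounds that cut the binding signal by more than half at the single screening dose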;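 note: His-tagged Mcl-1 with europium anti-His antibody binding Bid BH3 peptide; 0% = Mcl-1 plus peptide wells and 100% = peptide-only wells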
Mcl1 Noxa PPI – disrupts binding of human Mcl-1 to Noxa peptide; Q07820; TR-FRET Mcl-1/Noxa peptide binding, 2 h; inhibition, % at 21.7 µM; hit rate 1.5% among 220,000; AID 1022;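 active = compounds that cut the protein-peptide binding signal by more than 50% relative to plate controls in a single-dose test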;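 note: His-tagged Mcl-1 with rhodamine Noxa BH3 peptide and terbium anti-His antibody; 0% = Mcl-1 plus Noxa peptide wells and 100% = peptide-only wells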
TNF necrop inh – inhibitors of TNF-alpha induced necroptosis in Jurkat FADD-/- cells. Jurkat FADD-/- TNF necroptosis rescue, ATP luminescence, 24 h; 0 = TNF only, 100 = no-TNF cells. activation (protection from cell death), % at 10 µM. hit rate 0.068% among 220,000;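 active = activation, meaning protection from cell death, of at least 50% relative to plate controls; inactive = activation below 50%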;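 note: necroptosis triggered by 40 ng/mL TNF-alpha added together with compound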
L929 necroptosis – blocks zVAD induced death of L929 cells. L929 zVAD necroptosis rescue, ATP luminescence, 24 h; with zVAD 60 µM. viability rescue, % at 10 µM. hit rate 0.38% among 220,000. AID 1377;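 active = activation, scaled between plate controls, above about 75%, limit read from the data; inactive = activation under that limit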;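 note: 0% = zVAD with DMSO and 100% = DMSO alone without zVAD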
An asterisk follows results filed as active; · = no result shown.

SMILES	Bim-Mcl-1	MCL1-BIM inh	Mcl1-Bid inh	Mcl1 Noxa PPI	TNF necrop inh	L929 necroptosis
O=C(Nc1ccc2[nH]c(=S)sc2c1)c1ccccc1	-10.0	0.4	-30.7	43.4	-0.3	0.0
Cc1nc(Nc2nc(CSc3nc4ccccc4[nH]3)cc(=O)[nH]2)nc2ccccc12	-2.0	-0.6	-31.8	-88.7	-10.6	56.8
CCCN1CCN(S(=O)(=O)c2ccc3c(c2)CCC(=O)N3)CC1	·	0.7	·	·	·	·
Cc1ccc(-c2nnc(SCC(=O)N3CCCC3)o2)cc1	-7.0	3.1	-24.7	2.8	-4.0	0.2
O=C(OC1CCCCC1)c1ccc2c(c1)C1C=CCC1C(C(=O)O)N2 (stereo not drawn)	-1.0	·	98.2*	107.8*	-2.5	2.8
O=C(Cn1ncn2c(cc3ccccc32)c1=O)NCc1ccco1	-5.0	8.3	-12.6	68.9*	-2.8	-0.1
C/C(=N/NC(=O)c1ccccn1)c1ccc(O)cc1	·	-9.6	96.1*	0.7	0.1	1.1
Cc1cccc(N(CC(=O)NC2CCCC2)C(=O)c2cc3cc4cccc(C)c4nc3s2)c1C	2.0	-6.2	67.3*	12.1	4.7	1.1
O=C(Nc1ccc(S(=O)(=O)Nc2nccs2)cc1)c1ccc(=O)[nH]c1	3.0	19.2	-55.7	62.2*	1.0	1.3
Cc1ccccc1-n1c(SCC(=O)N/N=C/C=C/c2ccccc2[N+](=O)[O-])nc2ccccc2c1=O	-1.0	-8.7	-0.4	63.1*	2.8	-0.2
CC(C)(C)N1C(=O)Cc2c1nc(N)c1c(N)nc(N3CCCCC3CO)c(C#N)c21 (stereo not drawn)	2.0	56.4*	-10.5	46.9	-14.8	1.1
COc1cc(/C=C2\CCC/C(=C\c3ccc(O)c(OC)c3)C2=O)ccc1O	·	4.1	·	·	·	·
Cc1ccc(CSCC(=O)Nc2ccc(F)cc2)cc1	-3.0	-4.7	-39.3	-2.3	7.1	0.0
CC(=O)C1=C(c2ccccc2)NC(=S)NC1c1cc(Cl)c(OC(C)C)c(Cl)c1 (stereo not drawn)	11.0	16.6	3.5	3.0	-7.5	-0.6
COc1cc(/C=C2\SC(=Nc3c(C)n(C)n(-c4ccccc4)c3=O)NC2=O)ccc1O	0.0	·	-35.2	50.6*	-1.5	0.0
Cc1ccc(NC(=O)COc2ccc(/C=N/NC(=O)CSCc3ccccc3)cc2)cc1	1.0	-2.0	-5.3	22.9	-4.7	17.0
CCOC(=O)C1=C(C)N(c2ccccc2)C(=O)/C1=C\c1ccc(O)c(OC)c1	·	11.5	-75.7	31.6	-5.1	-2.2
O=C(CSc1nccc(=O)[nH]1)c1ccccc1Br	-2.0	12.1	70.9*	-9.0	3.1	0.2
Cc1ccc(CS(=O)Cc2ccc(C(=O)NCc3ccc(OC(C)C)cc3)o2)cc1 (stereo not drawn)	·	-17.2	·	·	·	·
COc1cccc2c1-c1c(O)cccc1C2=O	·	36.0	·	·	·	·
COC(=O)Cc1[nH]nc2c1C(c1c[nH]c3ccccc13)C(C#N)=C(N)O2 (stereo not drawn)	0.0	5.6	10.0	2.5	-7.6	0.8
CC(C)(C)C1=CC(=Nc2ccccc2N)C=C(C(C)(C)C)C1=O	-3.0	2.9	-7.9	-11.2	1.4	0.7
COc1cccc2cc(C(=O)Oc3ccc(NC(C)=O)cc3)c(=O)oc12	2.0	0.4	94.3*	-0.7	1.0	-0.6
O=C(c1ccccc1)N1CCN(Cc2ccccc2Br)CC1	-1.0	-9.0	83.7*	31.6	0.3	0.5
N#C/C(=C/c1ccc(OCc2ccc(C(=O)O)cc2)c(Br)c1)c1cccc(F)c1	-8.0	9.0	-43.0	74.3*	3.1	-0.2
SMILES	Bim-Mcl-1	MCL1-BIM inh	Mcl1-Bid inh	Mcl1 Noxa PPI	TNF necrop inh	L929 necroptosis
C/C=C/c1ccc(OCCCn2cncn2)c(OC)c1	-2.0	-1.2	26.6	15.2	-2.1	-0.3
Cc1ccc(S(=O)(=O)NC(=O)COc2ccc([N+](=O)[O-])cc2)cc1	·	-1.3	·	·	·	·
Brc1c(CSc2nc3ccccc3s2)nc2ncccn12	-5.0	10.1	-0.7	-17.0	1.0	1.3
O=C(Nc1nc2c(F)cc(F)cc2s1)C1CC(=O)N(Cc2ccco2)C1 (stereo not drawn)	·	13.1	-20.1	58.9*	-9.5	-0.7
CC(=O)Oc1c(Cl)cc(Cl)cc1/C=C/c1ccc2ccccc2n1	-2.0	-6.2	-29.4	·	-7.6	-0.1
COc1ccc(C2C=C(c3ccccc3)Nc3nnnn32)cc1 (stereo not drawn)	-2.0	8.1	-1.1	-5.2	-1.3	-0.2
Cc1ccc(NS(=O)(=O)c2cccc(C(=O)O)c2)cc1S(=O)(=O)N1CCCCC1	12.0	7.5	-40.5	71.7*	2.0	1.5
CCCCCCOC(=O)C(C#N)c1nc2ccccc2nc1N1CCCCC1 (stereo not drawn)	3.0	-4.9	-6.3	-0.7	0.6	-0.1
CCOC(=O)c1ccc2c(c1)C1C=CCC1C(C(=O)OCC)N2 (stereo not drawn)	·	22.2	·	·	·	·
COc1ccc(C(=O)N2c3ccccc3CC2C)cc1OC (stereo not drawn)	-3.0	3.1	0.8	74.3*	-1.8	-0.1
C=CCc1ccc(OCCCN2CCCC(C)C2)c(OC)c1 (stereo not drawn)	-4.0	6.7	59.0*	12.3	0.3	-0.5
NC(=O)c1ccccc1NC(=O)c1cccc(C(=O)Nc2ccccc2C(N)=O)n1	·	5.0	·	·	·	·
CCOc1ccc(NC(=O)C2=NN(c3ccccc3)C(=O)CC2)cc1S(=O)(=O)N1CCCCC1	·	-5.2	·	·	·	·
C/C=C/c1ccc(OCCCCn2cncn2)c(OC)c1	-2.0	-2.8	56.8*	23.4	-1.2	-0.4
CC(=O)c1cccc(S(=O)(=O)N2CCn3cccc3C2C)c1 (stereo not drawn)	·	40.1*	·	·	·	·
COc1ccc2nc(NC(=O)C3CCN(S(=O)(=O)c4cccc5nsnc45)CC3)sc2c1	-2.0	0.9	-3.2	8.1	-5.5	77.2*
CCOC(=O)c1c(NC(=O)c2cc(-c3ccc(Cl)s3)nc3ccccc23)sc(C(N)=O)c1C	-5.0	2.3	61.0*	18.8	1.5	1.5
Clc1cccc(Cl)c1CON/C=N/c1ncnc2sccc12	-3.0	7.4	87.2*	2.1	-5.0	0.0
COc1ccc(C(=O)c2sc3nc(-c4ccccc4)ccc3c2N)cc1OC	15.0	-36.9	59.4*	94.5*	-0.4	1.1
CC(=O)Nc1ccc(S(=O)(=O)N(C#N)c2nc(C)cc(C)n2)cc1	·	3.2	·	·	·	·
Cc1c(O)ccc(C(=O)CN2CCN(c3ccccc3)CC2)c1O	·	9.9	·	·	·	·
CCOc1cnn(-c2cc(Oc3ccc(C)cc3)ncn2)c(=O)c1Cl	-53.0	3.2	-12.1	3.5	0.3	-0.3
CC(=O)C1=C(C)NC(SCC(=O)c2ccc(F)cc2)=C(C#N)C1CC(C)C (stereo not drawn)	-9.0	7.5	-15.7	52.2*	2.8	·
CN(CC(=O)Nc1ccc(N2CCOCC2)cc1)CC(=O)Nc1ccc(N2CCOCC2)cc1	·	-8.6	-101.9	-15.9	4.3	-0.6
C=CCc1cc(Cl)ccc1OCCNCCCOC	0.0	9.9	17.7	25.7	6.0	0.6

Source: PubChem
